Assay results: PubChem BioAssay AID710 (SRMLSC, 2007)
Among all 98,000 compounds or so, about 150 (0.15%) were called active.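 The calls were made as follows: active = growth inhibition above about 50% at one test dose (limit read from the data); inactive = the rest.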 What follows is part of a selection rich in actives, with near analogues and random picks from the rest.

assay: antibacterial activity against E. coli BW25113 – strain BW25113, expanded library, OD600, primary screen (AID 710); conditions: OD600 absorbance, at 100 µM, hits give high values;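 also: growth measured after 20 h incubation at 37 °C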

SMILES | growth inhibition
O=C(NCc1cccnc1)c1cccnc1Sc1ccc(Cl)cc1 | 10% (inactive)
CCC(=O)NC(NCC1CCCO1)C(Cl)(Cl)Cl (stereo unspecified) | 3% (inactive)
N#Cc1ccc(-c2ccc(Cl)cc2)nc1Oc1ccc(F)cc1 | -7% (inactive)
Cc1cc(C)cc(OCC(=O)Nc2nc3ccc([N+](=O)[O-])cc3s2)c1 | -14% (inactive)
Cc1ccc(C(=O)N2CCN(C(=O)N3CCOCC3)CC2)cc1 | 0% (inactive)
Cc1ccc(OCC(=O)Nn2cnc3ccccc32)cc1 | 5% (inactive)
CCN(CC)S(=O)(=O)c1ccc2c3c(cccc13)C(=O)S2 | 1% (inactive)
CCOc1ccccc1NC(=O)C12CC3CC(C1)CC(c1ccc(C)cc1)(C3)C2 | -16% (inactive)
Clc1ccc(-c2nnc(-c3ccccc3)nc2N2CCSCC2)cc1 | -24% (inactive)
O=C(NC1CCN(C(=S)NCc2ccco2)CC1)c1ccc(F)cc1 | -4% (inactive)
S=c1nccc(-c2cc(Cl)sc2Cl)[nH]1 | 3% (inactive)
COc1ccc(NC(=O)CC2COc3ccccc3O2)c(OC)c1 (stereo unspecified) | 7% (inactive)
O=c1c2ccccc2c(-c2ccc(Br)cc2)nn1Cc1ccccc1 | -14% (inactive)
Cc1ccc(NC(=S)NC(=O)c2ccc(-c3ccccc3)cc2)c(C)c1 | -9% (inactive)
Nc1c(-c2ccc(F)cc2)cnn1C1CCS(=O)(=O)C1 (stereo unspecified) | 15% (inactive)
Cc1ccc(S(=O)(=O)N(C)C2(C)CCS(=O)(=O)C2)cc1 (stereo unspecified) | 4% (inactive)
Cc1nnc(SCC(=O)NC2CCCC2)s1 | -2% (inactive)
COC(=O)CNS(=O)(=O)c1ccc(OC)cc1 | 1% (inactive)
CCOc1ccc(NC(=O)c2ccccc2NS(C)(=O)=O)cc1 | -4% (inactive)
CCOc1ccc(C(O)Cn2c(=N)n(CCN3CCCCC3)c3ccccc32)cc1 (stereo unspecified) | -1% (inactive)
CSc1ccccc1NC(=O)c1cc(C2CC2)on1 | 6% (inactive)
N=c1ccn(CC(=O)NC(N)=O)c2ccccc12 | -4% (inactive)

SMILES | growth inhibition
CN(C)C(=O)c1cc(Br)ccc1Cl | 2% (inactive)
CCCCc1nc(NCCN)c(C#N)c2c1CSC(C)(C)C2 | 33% (inactive)
CCn1c(Cc2cccs2)nnc1SCC(=O)c1ccc(C)cc1 | -2% (inactive)
CCOC(=O)CSc1ncc(-c2cccc(Cl)c2)cn1 | 2% (inactive)
COc1ccc(-n2nc(C(=O)NCC(=O)Nc3cccc(C)n3)c3ccccc3c2=O)cc1 | -15% (inactive)
CCOc1cccc(SCc2noc(C(=O)NC(C)C)c2C(=O)O)c1 | -4% (inactive)
Cc1cc([N+](=O)[O-])ccc1NCc1cccc([N+](=O)[O-])c1 | -11% (inactive)
CC(=O)N1CCN(C(=O)Nc2cccc(C(F)(F)F)c2)CC1 | 17% (inactive)
COc1ccc(NC(=O)CSc2nc(N)c(-c3ccccc3)c(=O)[nH]2)cc1 | -12% (inactive)
COc1ccccc1NC(=O)c1ccc2nc(N3C(=O)CCC3=O)sc2c1 | 0% (inactive)
CCC1CCCCN1CCCNC(=O)C1CCC(Cn2c(=O)[nH]c3ccccc3c2=O)CC1 (stereo unspecified) | 4% (inactive)
COC(=O)CNC(c1ccccc1Cl)c1cc(Br)ccc1NC(=O)CCN1CCOCC1 (stereo unspecified) | -3% (inactive)
Brc1ccc(OCCn2ccnc2)cc1 | 55% (active)
COc1ccc(NC(=O)CSc2nc(NS(=O)(=O)c3ccc(C)cc3)cc(=O)[nH]2)cc1 | -5% (inactive)
O=C(O)CSCC(=O)Nc1cccc(C(F)(F)F)c1 | 3% (inactive)
COc1ccc(C(=O)Nc2ccc(F)cc2F)cc1 | 10% (inactive)
CCC(=O)N(Cc1ccccc1)c1ccccn1 | -3% (inactive)
Cc1ccc2nc(SCc3nnc(-c4ccccc4[N+](=O)[O-])o3)c(C#N)cc2c1 | -15% (inactive)
OC(COc1ccc2c(c1)CCC2)CN1CCN(c2cccc(Cl)c2)CC1 (stereo unspecified) | 0% (inactive)
CC(=O)Nc1ccc(N2C(=O)CCC2=O)cc1C | 0% (inactive)
S=c1[nH]nc(-c2ccc(Cl)cc2)n1CC1CCCO1 (stereo unspecified) | 2% (inactive)
COC(=O)c1ccccc1Oc1c(F)c(F)nc(N2CCOCC2)c1F | 7% (inactive)

SMILES | growth inhibition
COc1ccc(S(=O)(=O)Nc2ccc(F)cc2)c(C)c1C | 11% (inactive)
Cc1ccc(-n2nc3ccc(NC(=O)/C=C/c4ccco4)cc3n2)cc1C | -1% (inactive)
C=CCn1c(SCC(=O)/C(C#N)=C(\C)N)nc2sc(C)c(C)c2c1=O | -6% (inactive)
O=C(NC(Nc1nc2ccc([N+](=O)[O-])cc2s1)(C(F)(F)F)C(F)(F)F)c1ccccc1 | 50% (active)
N#C/C(=C(/O)COc1cccc2ccccc12)c1nc2ccccc2[nH]1 | -8% (inactive)
OCCNc1nc2ccccc2[nH]1 | 2% (inactive)
Cc1n[nH]c(=S)n1/N=C/c1ccc(Br)o1 | -6% (inactive)
Cc1cccc(NC(=O)CSc2nc3c(c(=O)[nH]2)CCCC3)c1C | 3% (inactive)
CCOC(=O)CN(Cc1ccc(OC)c(OC)c1)S(=O)(=O)c1ccc(OC)cc1 | 0% (inactive)
CNC(=O)c1c(NC(NC(=O)c2ccco2)C(=O)c2ccc(Cl)cc2)sc2c1CCCC2 (stereo unspecified) | -6% (inactive)
COc1ccc(C(C#N)Nc2ccccc2C)cc1 (stereo unspecified) | 5% (inactive)
c1ccc2c(C[n+]3csc4ccccc43)cccc2c1 | -14% (inactive)
NC(=O)COc1ccc(/C=N/NC(=O)C2CCCN2S(=O)(=O)c2ccc(Cl)cc2)cc1 (stereo unspecified) | 6% (inactive)
Cc1ccc(S(=O)(=O)N(CC(=O)N/N=C/c2ccc(F)cc2)c2cccc3cccnc23)cc1 | -18% (inactive)
COc1ccccc1CSc1nc2ccccc2[nH]1 | 8% (inactive)
COC(=O)c1ccc(CSc2nc3cc(Cl)ccc3o2)cc1 | -5% (inactive)
CCCNC(=O)c1c(N)n(-c2ccc(S(N)(=O)=O)cc2)c2nc3ccccc3nc12 | -1% (inactive)
O=C(CC12CC3CC(CC(C3)C1)C2)Nc1ccc2c(c1)COC2=O | -1% (inactive)
Cc1cccc(NC(=O)N(Cc2cc3cc(C)cc(C)c3[nH]c2=O)CC2COCCO2)c1 (stereo unspecified) | -1% (inactive)
CC(CN1CCOCC1)c1ccccc1 (stereo unspecified) | 4% (inactive)
CCn1c(/C=C/c2ccc([N+](=O)[O-])o2)nc2ccccc2c1=O | 6% (inactive)
Cc1cc(OC(=O)c2c(Cl)cccc2Cl)nc(C)n1 | 5% (inactive)
